8 compounds from PubChem BioAssay (NCI) can be followed below.

Some test systems named below: EKVX NSCLC; SN12C renal; UO-31 renal; ACHN renal; CAKI-1 renal; A498 renal; CCRF-CEM leukemia; MOLT-4 leukemia; SR leukemia; RPMI-8226 leukemia; OVCAR-8 ovarian; OVCAR-5 ovarian; OVCAR-4 ovarian; SK-OV-3 ovarian; IGROV1 ovarian; OVCAR-3 ovarian; HS 578T breast; NCI/ADR-RES ovarian; T-47D breast.
What all share (experiment): NCI-60 one-dose screen, 48 h (100 = growth as untreated, 0 = no growth, -100 = all killed)
Holding throughout (details): 10 µM unless noted

SMILES strings stand for the structures. This is part of a sample that, as a whole, favours compounds with a hit. Of some 83,000 tested, about 20% had one in any assay.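 Growth was measured after 48 h exposure to one concentration of compound in 96-well plates. Values under 10 count as active.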 Unmarked numbers belong to inactive results. Calls of active or inactive are those of the source.

Take `COc1cc(-c2ccc3ncnc(NC(C)c4ccccc4)c3c2)cnc1OC` (configuration not stated): the growth was 19.5% with EKVX NSCLC; 39.1% in the experiment with SN12C renal; 19.1% with UO-31 renal; 21% in the experiment on ACHN renal; 16.4% in the experiment on CAKI-1 renal; -14.9% (active) in the experiment with A498 renal. In addition, the growth in the experiment with CCRF-CEM leukemia was 56.3%; in the experiment on MOLT-4 leukemia it was 45.1%; with SR leukemia, 43.7%; in the experiment with RPMI-8226 leukemia it was 26.5%; in the experiment with OVCAR-8 ovarian, 55.2%; in the experiment on OVCAR-5 ovarian, 42.8%. Further, the growth with OVCAR-4 ovarian is 49%; in the experiment on SK-OV-3 ovarian, 40.4%; in the experiment with IGROV1 ovarian, -23.2% (active); in the experiment with OVCAR-3 ovarian it was 25.2%; in the experiment with HS 578T breast, 21.1%; in the experiment with NCI/ADR-RES ovarian, 58.8%. Moreover, the growth with T-47D breast was 1.57% (active).

As for `Clc1ccc2c(NCCCN3CCOCC3)c3oc4ccc(Cl)cc4c3nc2c1`, the growth was 65.3% with EKVX NSCLC; 40% with SN12C renal; 32.2% with UO-31 renal; 12.1% with ACHN renal; 21.6% in the experiment with CAKI-1 renal; 49.7% in the experiment with A498 renal. Also, the growth with CCRF-CEM leukemia was 48.9%; in the experiment with MOLT-4 leukemia it was 15.4%; in the experiment on SR leukemia, 1.24% (active); in the experiment on RPMI-8226 leukemia, 67.8%; in the experiment with OVCAR-8 ovarian, 35.6%; in the experiment on OVCAR-5 ovarian, 47.4%. Also, the growth with OVCAR-4 ovarian was 87.4%; with SK-OV-3 ovarian, 89.3%; with IGROV1 ovarian, 42.9%; in the experiment on OVCAR-3 ovarian it was 104%; in the experiment on HS 578T breast, 84%; in the experiment with NCI/ADR-RES ovarian, 42.5%. The growth in the experiment with T-47D breast is 91.4%.

As for `O=C(CN1CCOCC1)NNc1ncnc2ccccc12`, the growth with EKVX NSCLC was 85.7%; in the experiment on SN12C renal it was 89.4%; in the experiment on UO-31 renal it was 71.5%; with ACHN renal, -91% (active); in the experiment with CAKI-1 renal it was 93.9%; in the experiment on A498 renal it was 111%. The growth was 13.8% in the experiment on CCRF-CEM leukemia; 74.6% in the experiment with MOLT-4 leukemia; 68.3% in the experiment with SR leukemia; 90.9% in the experiment on RPMI-8226 leukemia; 102% with OVCAR-8 ovarian; 69.3% in the experiment with OVCAR-5 ovarian. Also, the growth in the experiment with OVCAR-4 ovarian was 96.1%; in the experiment on SK-OV-3 ovarian, 107%; in the experiment on IGROV1 ovarian it was 79.3%; in the experiment on OVCAR-3 ovarian, 64.7%; in the experiment on HS 578T breast, 89.5%; with NCI/ADR-RES ovarian, 104%. The growth with T-47D breast is 41.6%.

`Cc1cccc2sc(/N=C(\N)C(Cl)(Cl)Cl)nc12`: the growth in the experiment with EKVX NSCLC is 71%; in the experiment on SN12C renal, 110%; in the experiment on UO-31 renal, 90.5%; in the experiment with ACHN renal it was 98.4%; in the experiment with CAKI-1 renal, 85.3%; in the experiment with A498 renal it was 92.7%. Besides, the growth is 107% in the experiment on CCRF-CEM leukemia; 103% in the experiment with MOLT-4 leukemia; 100% in the experiment with SR leukemia; 105% with RPMI-8226 leukemia; 102% with OVCAR-8 ovarian; 119% with OVCAR-5 ovarian. Moreover, the growth with OVCAR-4 ovarian is 97.4%; in the experiment with SK-OV-3 ovarian it was 101%; in the experiment with IGROV1 ovarian, 98.3%; with OVCAR-3 ovarian, 115%; in the experiment on HS 578T breast it was 97.1%; with NCI/ADR-RES ovarian, 108%. The growth in the experiment with T-47D breast was 74.8%.

For `Cc1nc(-c2cc3ccccc3oc2=O)ccc1C(=O)/C=C/c1ccc(N2CCOCC2)cc1`, the growth with EKVX NSCLC was 86.6%; with SN12C renal it was 83.8%; in the experiment on UO-31 renal, 83.9%; in the experiment with ACHN renal, 70.9%; in the experiment with CAKI-1 renal, 65.1%; with A498 renal, 75.2%. Also, the growth in the experiment with CCRF-CEM leukemia is 72.4%; with MOLT-4 leukemia, 66.1%; in the experiment with SR leukemia it was 26%; in the experiment on RPMI-8226 leukemia, 93.4%; in the experiment with OVCAR-8 ovarian it was 81%; in the experiment with OVCAR-5 ovarian, 101%. The growth in the experiment on OVCAR-4 ovarian was 72.4%; with SK-OV-3 ovarian it was 88.7%; in the experiment with IGROV1 ovarian, 82.6%; in the experiment on OVCAR-3 ovarian, 87%; in the experiment on HS 578T breast, 59.7%; in the experiment on NCI/ADR-RES ovarian, 67.3%. In the experiment on T-47D breast, the growth is 80.2%.

Consider `N/C(=N\c1nc2c(Br)cccc2s1)C(Br)Br`, for which the growth in the experiment with EKVX NSCLC is 16.4%; with SN12C renal it was 18%; in the experiment with UO-31 renal, 4.29% (active); with ACHN renal, -40.4% (active); in the experiment on CAKI-1 renal it was -19.6% (active); in the experiment with A498 renal, 0.53% (active). Further, the growth with CCRF-CEM leukemia was -1.73% (active); in the experiment with MOLT-4 leukemia it was -2.89% (active); in the experiment with SR leukemia it was -24% (active); in the experiment on RPMI-8226 leukemia, -16.5% (active); with OVCAR-8 ovarian, -18% (active); in the experiment on OVCAR-5 ovarian, 8.49% (active). Moreover, the growth was 43.2% with OVCAR-4 ovarian; 53% in the experiment with SK-OV-3 ovarian; -67.6% (active) with IGROV1 ovarian; -27.4% (active) in the experiment on OVCAR-3 ovarian; 6.83% (active) in the experiment on HS 578T breast; 6.58% (active) with NCI/ADR-RES ovarian. Further, the growth in the experiment on T-47D breast is 33.1%.

Regarding `N#Cc1nc(-c2ccccc2)oc1S(=O)(=O)N1CCN(CCc2ccccn2)CC1`, the growth was 89% in the experiment on EKVX NSCLC; 77.2% with SN12C renal; -42.3% (active) in the experiment on UO-31 renal; -95.4% (active) in the experiment on ACHN renal; 54.3% in the experiment with CAKI-1 renal; 112% in the experiment with A498 renal. Also, the growth in the experiment on CCRF-CEM leukemia is 1.54% (active); in the experiment on MOLT-4 leukemia, 0.215% (active); in the experiment with SR leukemia, -19.2% (active); in the experiment on RPMI-8226 leukemia, 36.1%; with OVCAR-8 ovarian, 84.9%; in the experiment on OVCAR-5 ovarian, 86.3%. Further, the growth with OVCAR-4 ovarian is 89.7%; in the experiment with SK-OV-3 ovarian, 137%; with IGROV1 ovarian it was 10%; with OVCAR-3 ovarian, 31.2%; with HS 578T breast it was 106%; with NCI/ADR-RES ovarian it was 99.2%. Besides, the growth in the experiment on T-47D breast was -24.2% (active).

For the compound `Clc1ccc2oc3c(NCCCn4ccnc4)c4ccccc4nc3c2c1`, the growth with EKVX NSCLC was 73.8%; in the experiment on SN12C renal, 38.4%; with UO-31 renal, 30%; with ACHN renal, 9.12% (active); in the experiment with CAKI-1 renal, 30.6%; in the experiment on A498 renal, 14.3%. For the same compound, the growth in the experiment on CCRF-CEM leukemia was 19.4%; with MOLT-4 leukemia it was 7.69% (active); with SR leukemia, -5.22% (active); in the experiment with RPMI-8226 leukemia it was 37.6%; with OVCAR-8 ovarian, 43.4%; with OVCAR-5 ovarian, 50.1%. Also, the growth in the experiment with OVCAR-4 ovarian was 63%; with SK-OV-3 ovarian it was 93.9%; in the experiment with IGROV1 ovarian it was 36.5%; with OVCAR-3 ovarian, 76.7%; in the experiment with HS 578T breast it was 61.7%; in the experiment with NCI/ADR-RES ovarian it was 41.2%. For the same compound, the growth in the experiment with T-47D breast is 88.9%.
